# Laboratory results from PubChem BioAssay (NCI).
# This is part of a sample that, as a whole, favours compounds with a hit. Of some 83,000 tested, about 20% had one in any assay.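 Treatment: one concentration, 48 hours, 96-well format. Scoring: percent growth, with anything below 10 considered active.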 Unmarked numbers belong to inactive results. Activity calls are given as the source filed them.
# How the values were obtained:
# Test in all cases: NCI-60 one-dose screen, 48 h (100 = growth as untreated, 0 = no growth, -100 = all killed)
# HCT-15 colon = conditions: 10 µM unless noted
# HT29 colon = conditions: 10 µM unless noted
# SNB-75 CNS = conditions: 10 µM unless noted
# SNB-19 CNS = conditions: 10 µM unless noted
# U251 CNS = conditions: 10 µM unless noted
# PC-3 prostate = conditions: 10 µM unless noted
# SK-MEL-5 melanoma = conditions: 10 µM unless noted
# LOX IMVI melanoma = conditions: 10 µM unless noted
# SK-MEL-28 melanoma = conditions: 10 µM unless noted
# SK-MEL-2 melanoma = conditions: 10 µM unless noted
# EKVX NSCLC = conditions: 10 µM unless noted
# SN12C renal = conditions: 10 µM unless noted
# UO-31 renal = conditions: 10 µM unless noted
# TK-10 renal = conditions: 10 µM unless noted
# ACHN renal = conditions: 10 µM unless noted
# CAKI-1 renal = conditions: 10 µM unless noted
# A498 renal = conditions: 10 µM
# HL-60(TB) leukemia = conditions: 10 µM unless noted
# CCRF-CEM leukemia = conditions: 10 µM unless noted
# UACC-62 melanoma = conditions: 10 µM unless noted
SMILES,growth (HCT-15 colon),growth (HT29 colon),growth (SNB-75 CNS),growth (SNB-19 CNS),growth (U251 CNS),growth (PC-3 prostate),growth (SK-MEL-5 melanoma),growth (LOX IMVI melanoma),growth (SK-MEL-28 melanoma),growth (SK-MEL-2 melanoma) [%],growth (EKVX NSCLC),growth (SN12C renal),growth (UO-31 renal),growth (TK-10 renal),growth (ACHN renal),growth (CAKI-1 renal),growth (A498 renal),growth (HL-60(TB) leukemia),growth (CCRF-CEM leukemia),growth (UACC-62 melanoma) [%]
CC12CCC3C(CCC4=CC(=O)CCC43CF)C1CCC2=O (stereo not given),106%,116%,90.1%,109%,111%,97.4%,109%,96.6%,117%,97.2,94.8%,113%,87.8%,115%,120%,111%,111%,113%,88.2%,–
Cn1cc(-c2csc(-c3cn(CCN4CCOCC4)c4ccccc34)n2)c2cccnc21,46.5%,70.4%,74.5%,84.4%,67.3%,20.5%,17.6%,67.1%,78.2%,68.8,55.1%,77.4%,34.9%,87.9%,63%,–,–,36.1%,36.9%,–
OCc1ccc2c(c1)OCO2,104%,96.4%,84.5%,104%,95.8%,94.3%,102%,–,108%,99.5,96.3%,101%,88%,91.7%,104%,93.2%,111%,96.1%,102%,–
CC(C)(C)C(=O)OCOP(=O)(NCc1ccccc1)C1CCCN(O)C1=O (stereo not given),22.5%,21.5%,70.6%,37.9%,13.8%,67.7%,31.2%,51.9%,17%,53.7,67.3%,5.58% (active),1.82% (active),68.9%,34.2%,31.9%,–,–,12.9%,–
Nc1ccc(-c2nc3cc(F)ccc3[se]2)cc1F,52.8%,61%,76.6%,95.3%,87.2%,74.3%,82.1%,88.2%,115%,97.7,49.2%,83%,38.5%,43.6%,30.3%,–,13.5%,64.9%,44.8%,–
Cn1cc(-c2csc(-c3cn(CCCCN4CCCCC4)c4ccccc34)n2)c2cccnc21,-74.9% (active),-85.6% (active),53.1%,-32.1% (active),-72.3% (active),51.3%,-92.1% (active),-72.6% (active),-79.2% (active),37.9,69.9%,81.8%,-77.8% (active),50.2%,–,–,81%,-62.3% (active),-11% (active),–
CC[C@H](C)[C@H](NC(=O)[C@H]1CCCCN1C)C(=O)N(C)[C@H](C[C@@H](OC(C)=O)c1nc(C(=O)N[C@@H](Cc2ccccc2)C[C@H](C)C(=O)OC)cs1)C(C)C,5.1% (active),-3.46% (active),31.8%,31.4%,11.8%,23.7%,-69.5% (active),–,53.6%,42.8,36.7%,37.2%,40.3%,18.1%,13.6%,32.2%,7.53% (active),-38.6% (active),4.02% (active),–
O=[N+]([O-])/C=C\c1ccc(Cl)c(Cl)c1,26.1%,-40.4% (active),42%,61.5%,19.3%,70.1%,56.3%,-30.7% (active),89.7%,84,91.8%,77.5%,35.4%,82.7%,78.4%,84.7%,–,34.6%,33.6%,–
COc1ccc(C(=O)c2sc3nc4c(cc3c2N)N2CCC4CC2)cc1OC,96.4%,105%,83.9%,108%,84.9%,–,48.2%,–,96.1%,–,–,93.4%,52.8%,91.7%,81.8%,79.7%,116%,94.5%,74.7%,89.9
CCn1c2ccccc2c2cc(C(=O)c3cccc4c3CCCN4)ccc21,104%,113%,91.6%,97.6%,106%,108%,–,94.4%,103%,99.5,99.3%,93.7%,94.1%,107%,102%,99.3%,112%,–,120%,–
Cc1ccc(S(=O)(=O)F)cc1C(=O)O,102%,100%,76.8%,97.5%,–,110%,102%,102%,110%,105,–,99.1%,91.9%,107%,101%,93.9%,132%,104%,97.2%,109
CCCc1cc(O)c2c3c(c(=O)oc2c1)CN(C)CC3,23.2%,10.8%,-8.41% (active),44.4%,16.7%,–,42.3%,30.9%,56.4%,97.7,–,39.1%,22.7%,47.3%,44.6%,4.68% (active),15.4%,6% (active),18.8%,37.8
O=C(CC1(O)C(=O)N(Cc2ccccc2)c2ccc(Br)cc21)c1ccc(C(=O)NCC2CCC3(CC2)OOC2(CCCCC2)OO3)cc1 (stereo not given),2.73% (active),-65.5% (active),15%,56.1%,-85.4% (active),-36.3% (active),–,-79.7% (active),77.4%,34.1,-65% (active),-55.8% (active),-73.3% (active),-80.9% (active),-83% (active),-90.8% (active),-74% (active),–,-41.6% (active),80.7
C=C(C)[C@@]12OC3(/C=C/C=C/CCCCC)O[C@@H]1[C@@H]1[C@@H]4O[C@]4(CO)[C@@H](O)[C@]4(O)C(=O)C(C)=C[C@H]4[C@@]1(O3)[C@H](C)[C@H]2OC(=O)c1ccccc1,67.1%,14.1%,56.6%,92.8%,53.2%,28.6%,–,50.9%,81.5%,80.4,67.4%,16.5%,39.7%,47.1%,42.9%,69.8%,-47.2% (active),-7.45% (active),45.8%,59.7
C/C(=C\c1ccn(-c2ccc(N)cc2C(F)(F)F)n1)[C@@H]1C[C@@H]2O[C@]2(C)CCC[C@H](C)[C@H](O)[C@@H](C)C(=O)C(C)(C)[C@@H](O)CC(=O)O1,14%,10.5%,-7.43% (active),21.5%,13.3%,15.4%,–,26.4%,63.2%,18.1,33.7%,22.6%,38.2%,39.8%,–,31.4%,-4.95% (active),-0.118% (active),16.3%,27.7
C[N+]12CN3CN(CN(C3)C1)C2,110%,99.3%,46.8%,–,100%,81.3%,112%,99.7%,106%,96.2,96.4%,112%,95.5%,128%,108%,83.6%,109%,142%,73.8%,104
